# Shiga toxin inh – Shiga toxin inhibition; inhibition, % at 38.7 µM; 9.2% of 290,000 active; AID 2315; Vero cells, Shiga toxin protein synthesis inhibition reporter; in the data active means inhibition mostly above about 28%, no sharp cut-off; inactive means mostly below about 43%; further: 0% is about no effect
# HCV inh – HCV inhibition; Potency, µM (highest dose often 41.8 µM), inactives show at the top dose activity change, negative = inhibition, most hits filed as inhibitors; Huh7.5.1 HCVcc-Cre infection, luciferase reporter, 44 h; 3.4% of 340,000 active; further: potency means the concentration at half of the fitted maximal effect; on the % scale 0 is the no-effect control and ±100 the full control effect
#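 Cells seeded at 1,000/well and cultured 4 h, then compounds added followed by HCVcc-Cre virus (~0.5 moi). After 44 h further culture, luciferase substrate was added, plates held 15 min at room temperature, and luminescence read for 15 sec.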
# CHX counter – counter-screen for Shiga toxin inhibitors: cycloheximide protein synthesis inhibition; AID 2314; cell reporter, cycloheximide protein synthesis inhibition counterscreen; 12% of 300,000 active; max response, %; in the data active means max response mostly above about 13%, no sharp cut-off; inactive means mostly below about 14%; further: read at 38.3 µM for the half of the compounds with a filed dose; 0% is about no effect
# HCMV inh – inhibitors of human cytomegalovirus; HFF cells, HCMV-luciferase reporter, 72 h; hits give low values; activity change, negative = inhibition, % at 57.5 µM; AID 1259415; 4.5% of 410,000 active; in the data active means activity change below about -60%; inconclusive means no clear call, values can overlap the other calls; inactive means above about -39%; further: on the % scale 0 is the no-effect control and ±100 the full control effect
#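 Steps: HFFs plated, 16 h 37C; compounds added; HCMV-luciferase added to MOI 1 PFU/cell; 72 h 37C; OneGlo reagent, 5 min room temperature; luminescence read, normalized to controls.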
# Pf growth 96h – P. falciparum growth inhibition at 96 hours. Potency, µM (series often up to 28.7 µM), inactives show top-dose activity change, negative = inhibition, hits mostly inhibitors. P. falciparum luciferase reporter growth, 96 h. 6.9% of 320,000 active; further: potency means the concentration at half of the fitted maximal effect; on the % scale 0 is the no-effect control and ±100 the full control effect
#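 Infected RBCs, 2% Hct / 0.05% parasitemia final; luciferase-reporter P. falciparum; cpd 96 h, 37 C, 5% CO2; luciferase detection reagent; luminescence.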
# Pf growth 48h – P. falciparum growth inhibition at 48 hours (one generation) | P. falciparum luciferase growth in erythrocytes, 48 h | Potency, µM (series often up to 28.7 µM), for inactives: at the top dose activity change, negative = inhibition, usual class: inhibitors | 5.9% of 310,000 active | AID 504832; further: potency means the concentration at half of the fitted maximal effect; on the % scale 0 is the no-effect control and ±100 the full control effect
#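 Read-out is firefly luciferase luminescence from an integrated reporter in P. falciparum, so falling signal marks reduced parasite growth. Infected erythrocytes were at 2% hematocrit and 0.1% parasitemia (final) in Albumax-supplemented RPMI 1640.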
# Starred values were filed as active, the others as inactive; i = inactive; ? = inconclusive; nt = not tested or not shown; + = active, no number; [ ] = remark or other dose. Only some compounds are listed: those with a hit (about 21% of all), similar ones and a draw of the others. Unless noted, the call rests on the fitted dose curve; in most records, active means well fitted inhibition curve with a large enough effect; inconclusive means small, poorly fitted or top-dose-only effect, or another doubt; inactive means no such curve, though single readings can be large or run the other way.
SMILES,Shiga toxin inh,HCV inh,CHX counter,HCMV inh,Pf growth 96h,Pf growth 48h
Cc1cc(Nc2cccc(O)c2)c2ccccc2n1,-7,nt,6,nt,6%,?
COc1ccc(CNS(=O)(=O)c2ccc(C(=O)N(C)C)s2)cc1,nt,nt,nt,7,nt,nt
COc1ccc(Cl)cc1NC(=O)C(C)N(C)Cc1cccc(Cl)c1Cl (stereo unspecified),-16,?,-3,?,6.6µM*,12µM*
CN(CC(=O)NC(=O)NC1CCCCC1)CC(=O)Nc1ccccc1C(F)(F)F,nt,nt,nt,-7,nt,nt
Cc1cc(C)cc(NC(=S)N=Nc2c(O)n(C)c3ccc(S(=O)(=O)N4CCOCC4)cc23)c1,-3,?,-2,?,?,2.1µM*
COc1ccc(OC)c(N(CC(=O)NC2CCCC2)S(=O)(=O)c2ccc(OC)c(OC)c2)c1,-18,3%,6,146,5.9µM*,?
Cc1ccccc1CSCC(=O)Nc1ccccc1F,nt,-6%,44*,72,?,26%
N/C(=N\OC(=O)c1cccnc1)c1ccc(Cl)cc1Cl,44*,0%,22*,-33,i,53%
N#Cc1cccc(NC(=O)Cn2cnc(S(=O)(=O)N3CCCC3)c2)c1,-3,10%,12,0,?,21%
CC1(C)Cc2c(cnn2-c2ccccc2)C(=O)/C1=N\NC(=O)c1ccccc1,-5,-13%,2,-10,?,nt
COc1ccccc1NC(=O)CSCc1cc(=O)n2c(C)csc2n1,-2,-3%,7,-13,17%,21%
O=C(NC(=S)Nc1cccc([N+](=O)[O-])c1)C1CCCC1,52*,-22%,34*,60,-18%,14%
O=C(CSc1nnc(C2CC2)n1CC1CCCO1)Nc1cccc(Cl)c1 (stereo unspecified),-5,4%,-3,4,43%,23%
Nc1nnnn1/N=C/C=C/c1ccccc1,41,7%,17*,4,1%,33%
CCOc1ccc(N2Nc3n[nH]c(N)c3N2)cc1,50*,?,25*,39,243%,181%
COc1ccc(-c2ccc3[nH]c4c(c3c2)CCN2C[C@@H]([C@H](C)O)[C@@H](N(C)C(=O)Nc3cc(Cl)cc(Cl)c3)C[C@@H]42)cc1,nt,nt,nt,-25,nt,nt
COc1ccc(-c2cc(-c3nnc(COC(=O)c4ccncc4)o3)c3ccccc3n2)cc1OC,-18,-28%,12,-12,?,12µM*
CC1CCc2nc3ccccc3c(C(=O)OCC(=O)NC3CCS(=O)(=O)C3)c2C1 (stereo unspecified),-13,10µM*,6,-17,?,-32%
COc1cc(NC(=O)[C@@H](NC(=O)c2ccco2)C(C)C)c(OC)cc1NC(=O)c1ccccc1,15,7.9µM*,-2,-37,?,?
COc1ccc(-c2cc3ccc(OCC(C)=O)cc3oc2=O)cc1OC,27*,-8%,25*,85,75%,114%
Cc1ccc2c(c1)c1n[nH]c(=S)nc1n2CCc1ccccc1,5,-6%,-2,-93*,9%,?
CCN(CC)CCNC(=S)Nc1ccc2nc(N3CCN(CC)CC3)cc(C)c2c1,-4,?,-1,?,-16%,12µM*
Cc1nc(SCC(=O)N(CC(C)C)C2CCS(=O)(=O)C2)c2ccccc2n1 (stereo unspecified),nt,1%,nt,4,?,?
Cc1ccccc1Cn1ccc(NC(=O)c2cc3ncc(Br)cn3n2)n1,-6,6%,-1,-29,?,-15%
COc1ccccc1NS(=O)(=O)c1cccc(C(=O)NCC(c2ccccc2OC)N2CCCC2)c1 (stereo unspecified),nt,-21%,nt,-36,?,8.3µM*
SMILES,Shiga toxin inh,HCV inh,CHX counter,HCMV inh,Pf growth 96h,Pf growth 48h
COc1ccc(OC)c(CNC(=O)c2cc3c(-c4ccc(OC)c(OC)c4)nn(C)c3s2)c1,nt,nt,nt,-9,nt,nt
Cc1cc(C)c(C(=O)COC(=O)CCn2c(C)csc2=O)cc1C,nt,?,nt,-7,13%,94%
Cn1c(=O)c2c(ncn2CC(=O)OCC(=O)NCc2ccc(F)cc2)n(C)c1=O,nt,nt,nt,-65*,nt,nt
CCOC(=O)c1cn(Cc2ccccc2)c(C(=O)OC(C)(C)C)c1O,nt,?,nt,-4,nt,nt
CCC(=O)N1CCc2cc(Br)cc(S(=O)(=O)N3CCCC(C(=O)NCc4cccc(OC)c4)C3)c21 (stereo unspecified),nt,nt,nt,-35,nt,nt
Cc1nc2cc([N+](=O)[O-])ccc2c(=O)n1-c1ccc(Br)cc1,2,-8%,-2,-6,13µM*,13%
CN(C)CCCN(C(=O)c1ccc2c(c1)OCCO2)c1nc2cc3c(cc2s1)OCO3,19,?,2,-14,?,-12%
CCOC(=O)C[N+]1(C)CCN(C(C)=O)CC1,5,5%,18,10,?,9%
O=C1CSC(=Nc2cccc([N+](=O)[O-])c2)N1,-21,8%,-2,3,1.7µM*,-18%
O=C1CNC(=S)N1c1nc(-c2ccccc2)cs1,39*,0%,23*,64,68%,72%
CC(C)Cc1nc(N2CCN(C(=O)c3ccco3)CC2)c(C#N)c2c1CCCC2,23,10µM*,19,0,-18%,?
CCN1CCN(C(=O)CN(CC)S(=O)(=O)c2ccc3ccccc3c2)CC1,-16,11%,-3,-9,?,-4%
CCN(CC)S(=O)(=O)c1ccc(C(=O)Nc2nc3ccc(Cl)cc3s2)cc1,nt,nt,nt,-9,nt,nt
COc1cc(OC)cc(C(=O)NNC(=O)c2ccccc2Br)c1,-7,10%,-2,-16,470%,7%
CCOC(=O)c1cc(NC(=O)CC(C)(C)CC(=O)O)ccc1N1CCCCC1,13,2%,-3,7,?,-11%
COc1cccc(CN(C)C(=O)[C@@H](NC(=O)c2ccc(C)cc2)C(C)C)c1,-4,?,5,12,-15%,-15%
COc1cc(OC)c2c(-c3cccc(-c4ccc(N(C)C)cc4)c3)cc(=O)oc2c1,+,?,37*,-73*,nt,nt
COc1ccc(NC(=O)c2cc(-c3ccc(C)o3)nc3ccccc23)c(OC)c1,nt,10µM*,nt,-19,nt,nt
COc1ccc(CCNC(=O)C(=O)NCC(c2ccc3c(c2)OCO3)N2CCOCC2)cc1 (stereo unspecified),nt,nt,nt,10,nt,nt
CN(c1ccccc1)S(=O)(=O)c1ccc(NC(=O)C2CC2)cc1,-11,-5%,0,-25,6.6µM*,34%
CCN(CC)c1nc2c(c(=O)n(C)c(=O)n2C)n1CC(=O)c1ccccc1,-4,3%,4,26,-16%,-3%
Cc1ccc(/C=C(/NC(=O)c2ccccc2)C(=O)NC(Cc2c[nH]c3ccccc23)C(=O)O)cc1 (stereo unspecified),4,4%,-3,-1,183%,13%
CCC1(c2ccccc2)ON(c2c(Br)cccc2Br)C1=O (stereo unspecified),nt,?,nt,?,0.41µM*,0.41µM*
O=C(CN(c1ccc(F)cc1)S(=O)(=O)c1ccccc1)NC1CCCCCC1,-33,16%,-2,-23,?,?

# High-throughput results from PubChem.
